High-throughput results (PubChem)
SW480 rereplic: inducers of DNA re-replication in SW480 colon cancer cells; SW480 DNA re-replication, Hoechst DNA content imaging, 48 h; Potency, µM (highest dose often 46.1 µM), inactives show top-dose re-replication activation, hits mostly activators; hit rate 1.8% among 340,000; note: % of control where 0% means no effect; nearly all actives have a fitted effect of over 55% in size
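Readout is total intensity of Hoechst-stained nuclei, excited at 405 nm and collected at 500-530 nm. Compound treatment lasted 48 hr at 37 C in 5% CO2 before staining.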
RORgamma inh: ROR gamma (mouse) transcription inhibition. P51450. Drosophila S2 Gal4-RORgamma UAS-luciferase reporter, 20 h. Potency, µM (top dose mostly 53.6 µM), without a hit: at the highest dose activity change, negative = inhibition, most hits filed as inhibitors. hit rate 5.4% among 310,000; note: % is set by controls: 0 for no effect and ±100 for the full control effect; nearly all actives have a fitted effect of over 60% in size
Target sequence (P51450 whole entry, looked up, the tested form may be a part): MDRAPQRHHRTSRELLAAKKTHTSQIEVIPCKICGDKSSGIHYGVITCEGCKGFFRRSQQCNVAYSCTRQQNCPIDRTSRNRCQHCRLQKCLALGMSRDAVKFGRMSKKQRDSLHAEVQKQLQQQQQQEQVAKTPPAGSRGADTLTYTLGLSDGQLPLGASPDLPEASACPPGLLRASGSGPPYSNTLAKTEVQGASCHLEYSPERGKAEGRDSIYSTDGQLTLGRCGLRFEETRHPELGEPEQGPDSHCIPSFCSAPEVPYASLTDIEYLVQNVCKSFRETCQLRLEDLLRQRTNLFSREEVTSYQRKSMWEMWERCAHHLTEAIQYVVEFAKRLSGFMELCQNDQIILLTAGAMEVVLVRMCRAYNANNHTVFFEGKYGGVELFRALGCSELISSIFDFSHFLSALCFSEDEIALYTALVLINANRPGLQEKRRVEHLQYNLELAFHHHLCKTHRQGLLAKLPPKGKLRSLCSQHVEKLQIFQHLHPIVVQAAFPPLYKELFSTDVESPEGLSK
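Stable Schneider cell line, Gal4 DNA-binding domain fused to ROR gamma, UAS-luciferase. Cmpd 1 hr RT → CuSO4 700 uM final → 20 hr RT → luciferase reagent 10 min → luminescence.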
MCF10A rerep: inducers of DNA re-replication in MCF 10A breast cells. MCF 10A DNA re-replication, Hoechst nuclear intensity, 48 h. Potency, µM (top dose mostly 46.1 µM), without a hit: top-dose activity, positive = re-replication, hits mostly activators. hit rate 2.9% among 350,000; note: % of control where 0% means no effect; nearly all actives have a fitted effect of over 50% in size
ELG1 repair inh: blocks ELG1-dependent DNA repair in HEK293T cells | Potency, µM (doses to about 46.1 µM), without a hit: at the top dose activity change, negative = inhibition, hits mostly inhibitors | HEK293T ELG1-luciferase reporter, luminescence, 16 h; DNA damage induced by 5-fluorouridine | hit rate 2.3% among 330,000 | AID 504467; note: % is set by controls: 0 for no effect and ±100 for the full control effect; nearly all actives have a fitted effect of over 55% in size
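Quantitative HTS, concentration-response format. 2,000 cells/well co-treated with 5-fluorouridine and compound, 16 hr in 5% CO2 at 37 °C; ONE-Glo luminescence read after 30 min.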
VP16 counter: Gal4-VP16 reporter inhibition counter-screen; Drosophila S2 Gal4-VP16 UAS-luciferase, luminescence, 20 h; Potency, µM (top dose mostly 53.6 µM), without a hit: at the top dose activity, negative = inhibition, usual class: inhibitors; hit rate 3.5% among 310,000; AID 2546;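 note: Gal4-VP16 expression switched on by copper sulfate through the metallothionein promoter; % is set by controls: 0 for no effect and ±100 for the full control effect; nearly all actives have a fitted effect of over 50% in size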
* = called active by the depositor; ? = inconclusive; / = not tested or not shown; [ ] = dose if it differs, or a comment. Rows were chosen to be rich in hits. Some 10% of all compounds tested hit in one or more screens of this group. Calls come from the whole dose curve; as a rule, active = well fitted curve in the direction sought with a large enough effect; inconclusive = small, poorly fitted or top-dose-only effect, or another doubt; inactive = no such curve, though single readings can be large; an effect the other way counts as inactive or inconclusive. Potency is the fitted concentration of half-maximal effect.

SMILES	SW480 rereplic	RORgamma inh	MCF10A rerep	ELG1 repair inh	VP16 counter
COc1ccc(C2=Nn3c(nnc3-c3ccccc3OC)SC2)cc1OCC1CC1	2.31µM*	/	?	?	/
O=C(NCc1ccco1)c1cc(Cl)nc(Cl)c1	-0.4%	?	13.2%	17.3%	6.3%
O=C(CCc1ccccc1)NC(=S)Nc1cc(C(F)(F)F)ccc1N1CCOCC1	?	7.08µM*	26.2%	-14.7%	?
O=C(CN1C(=O)c2ccccc2C1=O)OCC(=O)N1CCN(c2ccccc2)CC1	0.1%	/	0.9%	2.4%	/
O=C(Nc1nc(-c2ccc(Cl)cc2Cl)cs1)c1ccc(OCC2CCCO2)cc1 (stereo not given)	-9.5%	-36.8%	16.3%	?	17.8µM*
CCC(=O)NC(=S)Nc1cccc(Cl)c1N1CCCC1	1.0%	1.12µM*	17.6%	9.0%	?
CC/C(=N\NC(=O)C1CCCC1)c1cccc(Br)c1	-18.8%	1.4%	5.7%	1.9%	21.5%
O=C(c1noc2c1CCCCC2)N1CCN(C(c2ccccc2)c2ccccc2)CC1	-0.7%	/	2.6%	/	/
COc1cccc(Cc2n[nH]c(=S)n2Cc2ccco2)c1	-6.3%	3.55µM*	-3.5%	-0.4%	-25.1%
COc1ccc(S(=O)(=O)Nc2cc(C)c(O)cc2C(C)C)cc1	-0.4%	?	15.4%	-1.4%	23.1%[0.365 µM]
CCNC(=S)NNC(=O)c1cc(-c2cccc(OC)c2)nc2ccccc12	-389.9%	2.24µM*	-4.4%	?	12.6µM*
C=CCN1C(=O)c2cccc3c(N4CCCCC4)ccc(c23)C1=O	?	?	16.4µM*	0.7%	11.5%
O=C(NCC(=O)N1CCN(C/C=C/c2ccccc2)CC1)c1ccc(Br)cc1	-21.1%	/	-5.4%	20.6µM*	/
O=S(=O)(c1ccc(S(=O)(=O)N(Cc2ccccc2)Cc2ccco2)cc1)N1CCCC1	-3.0%	/	-0.5%	/	/
Cc1cc(C)c(OCCn2ccnc2)c(C)c1	6.2%	-29.9%	4.2%	-10.6%	-9.9%
COC(=O)C1=C(C)N(CC2CC2)C(=NCc2cccc(C(F)(F)F)c2)N[C@H]1c1ccccc1	-3.5%	4.3%	?	5.3%	-0.5%
CC(C)Cc1nc2ccccc2n1CCc1ccccc1	-4.5%	8.91µM*	13.5%	-2.3%	?
COc1ccc(CCC(=O)Nc2nc(-c3ccncc3)cs2)cc1	/	8.6%	/	-4.0%	-3.6%
Cc1cnc(C(=O)Nc2nnc(SCc3c(Cl)cccc3Cl)s2)cn1	-4.5%	2µM*	?	-0.5%	5.01µM*
CCN(CC(=O)NCc1ccc(F)cc1)C(=O)CCNS(=O)(=O)c1cccc(C)c1	-0.6%	/	1.2%	0.0%	/
O=C(C[n+]1ccccc1)Nc1ccccc1C(F)(F)F	-54.5%	-22.5%	3.26µM*	-4.9%	-4.9%
Cc1ccc(/C=N\NC(=O)COc2ccc(C)cc2[N+](=O)[O-])cc1	-12.3%	-11.0%	6.9%	-5.3%	6.3%
CCOC(=O)c1ccc2nc(NC(=O)C(C)C)sc2c1	1.3%	-3.5%	-1.3%	?	-4.3%
N#CC1(C#N)[C@@H](C(=O)C23CC4CC(CC(C4)C2)C3)C12CCOCC2	-0.3%	-8.1%	8.2%	12.3%	-6.6%
C[C@@H](NC(=O)c1nc[nH]c1C(=O)N(C)Cc1ccccc1)c1ccccc1	3.3%	/	22.2%	1.1%	/
O=C(Nc1cccc2c1C(=O)NC2=O)c1ccccc1[N+](=O)[O-]	20.6µM*	-25.0%	18.1%	4.2%	-9.1%
CCn1c(N2CCN(C(=O)c3ccco3)CC2)nc2ccccc21	-7.9%	/	-10.1%	-6.1%	/
CCCC[C@H]1CCCO[C@@](C(=O)NCc2ccc(C)o2)(C(F)(F)F)C1	/	-17.7%	/	/	5.2%
CCc1cc(C(=O)N2CCN(c3ncccn3)CC2)sc1C	?	/	?	10.1%	/
